From PubChem BioAssay (NCATS)
Results filed as inconclusive are left out.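 Rule for the calls, unless noted: active = compounds whose dose series gives a full or clear partial fitted curve of increased nuclear translocation; inconclusive = weak partial curve or effect only at the top dose; inactive = no dose-dependent translocation response.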

Test system: not listed separately
Experiment: Stat Signaling Pathway (AID 446; active = well fitted curve in either direction with a large enough effect, not every such curve was filed as active;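 note: ME-180 cervical cancer cells given 40 pM IL-6 alongside compound; SIE-controlled beta-lactamase reporter measured as 460/530 nm FRET emission ratio; % is set by controls: 0 for no effect and ±100 for the full control effect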)
Conditions: ME-180 (cervical carcinoma) SIE beta-lactamase reporter, IL-6 stimulated, 5 h; at 7.69 µM (top of the series) unless noted
Method in brief: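 Normalization used AC90 stimulation (300 pM IL-6) and AC90 inhibition (125 nM pan-JAK inhibitor at 40 pM IL-6). The underlying signal is SIE-driven beta-lactamase in ME-180 cells after 5 h IL-6 exposure with compound.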

activity, negative = inhibition, inactive:
COc1ccc2c(c1)N(CC[C@H]1CCCCN1C)c1ccccc1S2 -6.74%
CSc1ccc2c(c1)N(CCCN(C)C)c1ccccc1S2 2.23%
CC(=O)O[C@H]1CC[C@@]2(C)C(=CC[C@@H]3[C@@H]4CC[C@H](c5cc(C(F)(F)F)n(C(C)=O)n5)[C@]4(C)CC[C@@H]32)C1 16.4%

Target: Glucocorticoid receptor (Homo sapiens) (UniProt P04150)
Sequence (P04150 whole entry, looked up): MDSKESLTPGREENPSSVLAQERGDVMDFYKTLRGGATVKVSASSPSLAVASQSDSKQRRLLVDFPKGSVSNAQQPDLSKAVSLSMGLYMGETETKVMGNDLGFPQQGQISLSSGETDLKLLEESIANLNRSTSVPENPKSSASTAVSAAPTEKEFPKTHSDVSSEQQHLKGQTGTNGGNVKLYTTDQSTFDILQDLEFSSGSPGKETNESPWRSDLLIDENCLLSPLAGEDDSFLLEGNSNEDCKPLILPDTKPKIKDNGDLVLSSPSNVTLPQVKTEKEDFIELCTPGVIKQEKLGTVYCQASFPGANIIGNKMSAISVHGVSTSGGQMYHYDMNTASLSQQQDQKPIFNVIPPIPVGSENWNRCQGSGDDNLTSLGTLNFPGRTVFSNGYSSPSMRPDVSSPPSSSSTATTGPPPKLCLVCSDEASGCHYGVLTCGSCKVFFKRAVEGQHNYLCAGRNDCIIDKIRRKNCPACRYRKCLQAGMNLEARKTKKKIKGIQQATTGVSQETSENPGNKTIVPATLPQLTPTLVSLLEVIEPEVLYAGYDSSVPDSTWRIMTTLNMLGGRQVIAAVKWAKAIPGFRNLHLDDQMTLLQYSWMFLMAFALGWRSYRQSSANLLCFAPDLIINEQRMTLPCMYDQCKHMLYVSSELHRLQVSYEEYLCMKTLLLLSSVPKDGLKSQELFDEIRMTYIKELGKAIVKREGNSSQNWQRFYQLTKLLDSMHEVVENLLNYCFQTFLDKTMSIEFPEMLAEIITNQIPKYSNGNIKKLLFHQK
Experiment: GR-GFP Redistribution (AID 450); note: potency is the fitted concentration of half-maximal effect
Conditions: U2OS GR-GFP nuclear translocation, laser cytometry, 2 h

Potency, inactive:
Cc1cccc(CNc2ncnc3ccc(-c4ccc(C(=O)N(C)C)cc4)cc23)c1 > 46 µM
O=[N+]([O-])c1ccc(S(=O)(=O)Cc2ccccc2)c2nonc12 > 46 µM
CCN(CC)CCN1c2ccccc2Sc2ccc3ccccc3c21 > 46 µM
Oc1c(C(O)(c2ccccc2)c2ccc3ccccc3c2O)ccc2ccccc12 > 46 µM
Nc1nc(Sc2ccc([N+](=O)[O-])c3nonc23)c2[nH]cnc2n1 > 46 µM
C[C@@H]1CCCN(C[C@@H](O)CN2CCCc3ccccc32)C1 > 46 µM
CN(C)CCCN1c2ccccc2Sc2ccc3ccccc3c21 > 46 µM
CN(C)CCCN1c2ccc3ccccc3c2Sc2cccc(Cl)c21 > 46 µM
O=C1c2ccccc2C(O)(O)[C@@]1(O)[C@]1(O)C(=O)c2ccccc2C1(O)O > 46 µM
CC(=O)Nc1ccc(Cc2ccc3[nH]c(=O)cc(C)c3c2)cc1 > 46 µM
ClC(=Nc1cccc2ccccc12)N(c1ccccc1)c1ccccc1 > 46 µM
CC(=O)Nc1nc(NC(C)=O)c2[nH]c(CO)nc2n1 > 46 µM
OCCCNc1ncnc2[nH]ncc12 > 46 µM
COc1ccc(C(=O)[C@H](Br)[C@H](Br)C(=O)O)cc1 > 46 µM
C[N+](C)([O-])CCC=C1c2ccccc2CCc2ccccc21 > 46 µM
COCCn1c(=O)c(CCc2ccccc2)nc2cnc(Oc3cccc(Cl)c3)nc21 > 9.22 µM
O=C1C(Cl)=C(Sc2nnc3c4ccccc4c4ccccc4c3n2)C(=O)c2ccccc21 > 46 µM
CC(CC(=O)O)(CC(=O)O)c1ccccc1 > 46 µM
CN(C)CCCn1c2c3ccccc3ccc2c2oc(=O)c3ccccc3c21 > 46 µM
COc1cccc2c1[C@H](CO)N1[C@H](C#N)[C@@H]3C[C@H](C(=O)O)[C@@H]([C@@H]1C2)N3C > 46 µM
Cc1ccc(-c2nc(-c3nccc4ccccc34)oc2-c2ccccc2)cc1 > 46 µM
Oc1ccc2ccccc2c1CN(Cc1c(O)ccc2ccccc12)C1CCCCC1 > 46 µM
CCC1=C(C[C@H]2NCCc3ccccc32)C[C@@H]2c3cc(OC)c(OC)cc3CCN2C1 > 46 µM
C[C@H]1CC(C)(C)C[C@@](OCCN2CCCCC2)(c2ccccc2)C1 > 46 µM
CN1CCN(c2ncc3nc(-c4ccccc4)c(=O)n(Cc4ccc(F)cc4)c3n2)CC1 > 9.22 µM
CN(C)c1ccc(N=Nc2cccc3ccoc23)cc1 > 46 µM
N#Cc1c(NC(=O)C(F)(F)F)sc2c3c(=O)c4ccccc4c(=O)c=3oc3ccccc3c12 > 46 µM
Nc1ncnc2c([C@@H]3O[C@@H](CO)[C@H](O)[C@@H]3O)nsc12 > 46 µM
COc1ccc(-c2csc3c2[N+]2=CCC=C2C3=O)cc1 > 46 µM
CN(C)CCCN1c2ccc(O)cc2Sc2ccc(Cl)cc21 > 46 µM
N[C@@](CCc1ccccc1)(C(=O)O)c1ccccc1 > 46 µM
COc1ccc(Oc2ncc3nc(CCc4ccccc4)c(=O)n(C4CC4)c3n2)cc1 > 9.22 µM
C=C(C)COc1ccc2c(c1)CCC1C2CC[C@]2(C)C(=O)/C(=N/O)CC12 (stereo partly specified) > 46 µM
O=C1c2ccccc2-c2cc([N+](=O)[O-])c([N+](=O)[O-])cc21 > 46 µM
COc1ccc2nc3cc(Cl)ccc3c(Nc3ccc(O)c(CN4CCN(C)CC4)c3)c2c1 > 46 µM
C[C@@]12CC[C@@H]3[C@@H](CC[C@H]4C[C@@H](O)CC[C@]43C)[C@H]1CC[C@@H]2c1cc(C(F)(F)F)n[nH]1 > 46 µM
COc1ccc2c(c1)N(CC[C@H]1CCCCN1C)c1ccccc1S2 > 46 µM
CSc1ccc2c(c1)N(CCCN(C)C)c1ccccc1S2 > 46 µM
